This is a sample that favours compounds with a hit; in the whole collection about 3.1% have one here.
Rin1 Abl inh = inhibitors of Rin1-Abl protein binding, primary screen, biochemical, TR-FRET. Tyrosine-protein kinase ABL1 (Homo sapiens) + Ras and Rab interactor 1 (Homo sapiens), …. inhibition, % at 7.35 µM. 0.4% of 360,000 active. AID 588664, 2011; in the data active = inhibition above about 5%, passing the limit was not always enough
MBD2 inh = inhibitors of MBD2 binding to methylated DNA, primary screen, biochemical, TR-FRET, DNA-binding domain, human; Methyl-CpG-binding domain protein 2 (Homo sapiens), Q9UBB5; MBD2 binding to methylated oligonucleotide; inhibition, % at 4.4 µM; 0.31% of 370,000 active; AID 686964, 2013; in the data active = inhibition above about 13%
Neddyl block = inhibitors of cullin neddylation, primary screen, biochemical, TR-FRET, uHTS, NAE and Ubc12. 0.58% of 360,000 active. AID 651699, 2012. NEDD8-conjugating enzyme Ubc12 (Homo sapiens) + NEDD8-activating enzyme E1 regulatory …. calls only at 25 µM; in the data active = inhibition above about 36%
Target sequence (P61081 whole entry, looked up): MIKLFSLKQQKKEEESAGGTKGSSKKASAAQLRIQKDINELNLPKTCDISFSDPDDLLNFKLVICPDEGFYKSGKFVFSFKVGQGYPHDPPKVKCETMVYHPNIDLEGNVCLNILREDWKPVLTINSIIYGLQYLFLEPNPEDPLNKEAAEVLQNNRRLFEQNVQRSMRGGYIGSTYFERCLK
Target sequence (Q13564 whole entry, looked up): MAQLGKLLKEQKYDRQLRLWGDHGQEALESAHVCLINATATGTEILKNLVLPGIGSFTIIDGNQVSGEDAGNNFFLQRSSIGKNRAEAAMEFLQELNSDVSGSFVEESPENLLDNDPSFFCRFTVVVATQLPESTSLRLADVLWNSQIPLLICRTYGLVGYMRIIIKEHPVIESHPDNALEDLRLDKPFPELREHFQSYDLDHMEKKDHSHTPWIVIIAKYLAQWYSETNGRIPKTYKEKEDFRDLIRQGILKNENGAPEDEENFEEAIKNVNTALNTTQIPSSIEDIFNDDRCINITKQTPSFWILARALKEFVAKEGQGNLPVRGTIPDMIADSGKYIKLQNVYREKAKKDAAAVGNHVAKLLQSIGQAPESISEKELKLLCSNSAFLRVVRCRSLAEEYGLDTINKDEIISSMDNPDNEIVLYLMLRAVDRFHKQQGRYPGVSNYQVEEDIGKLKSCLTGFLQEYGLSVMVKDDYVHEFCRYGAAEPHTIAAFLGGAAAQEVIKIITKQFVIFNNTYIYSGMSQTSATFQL
LEDGF integ inh = blockers of LEDGF/p75-dependent integrase strand transfer – biochemical, TR-FRET, high throughput, primary screen. TR-FRET IN-LEDGF/p75 DNA integration, Eu/Cy5. inhibition, % at 3.7 µM. 0.64% of 370,000 active. AID 743269, 2014;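 active = inhibition above the screen-wide mean plus 3 SD, cut at about 13% in these data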;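 note: signal is the Cy5 over europium emission ratio at 671 and 618 nm; 0% = plate median of compound wells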
proKLK7 act = proKLK7 zymogen activators, primary screen, biochemical, fluorescence intensity | purified proKLK7, EDANS-DABCYL substrate fluorescence; 100% is mature enzyme control, 0% vehicle | activation, % at 7 µM | 0.9% of 370,000 active | AID 652039, 2013;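 active = activation above the mean of all tested compounds plus 3 SD, computed per campaign excluding outliers beyond control limits, cut at about 13% in these data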
UHRF1 MBD2 ctr = UHRF1 methylated DNA binding inhibitors, primary screen, counter-screen for MBD2 inhibitor project, biochemical, TR-FRET, human UHRF1, single concentration. E3 ubiquitin-protein ligase UHRF1 (Homo sapiens), Q96T88. UHRF1 binding to methylated oligo. inhibition, % at 4.4 µM. 0.75% of 370,000 active. AID 687016, 2013; in the data active = inhibition above about 21%;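 note: UHRF1 SRA domain binding a hemimethylated CpG hairpin DNA probe; 0% = median of test compound wells and 100% = reference inhibitor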
IN multimer act = HIV-1 IN multimer formation enhancers, counter-screen for LEDGF/p75 integration inhibitor project, biochemical, TR-FRET; shares compounds with LEDGF integ inh; TR-FRET HIV-1 integrase multimerization; activation, % at 7.7 µM; 17% of 2,000 active; AID 1053131, 2014; in the data active = activation above about 8.9%
TRFRET interf = TR-FRET optical interference artefacts, confirmation, artefact control for LEDGF/p75-dependent integration inhibitor project, biochemical, HIV-1 IN multimerization; shares compounds with LEDGF integ inh; TR-FRET optical interference counterscreen; inhibition, % at 7.7 µM; 2,000 tested, under 10 active;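 active = inhibition above the mean over all tested compounds plus 3 SD, which no compound reached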;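 note: 0% = integrase with antibodies and DMSO and 100% = antibodies without integrase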
IN-LEDGF confirm = inhibitors of HIV-1 IN-LEDGF/p75 DNA integration, confirmation, biochemical, TR-FRET; shares compounds with LEDGF integ inh; TR-FRET LEDGF/p75-dependent HIV-1 integration; inhibition, % at 3.7 µM; 36% of 2,000 active; in the data active = inhibition above about 14%
* = called active by the depositor; i = inactive; . = no result shown.

SMILES | Rin1 Abl inh | MBD2 inh | Neddyl block | LEDGF integ inh | proKLK7 act | UHRF1 MBD2 ctr | IN multimer act | TRFRET interf | IN-LEDGF confirm
CCC(C)[C@H](NC(=O)NCc1ccc(OC)c(OC)c1)C(=O)O (some centres not stated) | -2 | 4 | i | 2 | 0 | -3 | . | . | .
Cc1nnc(N/N=C/c2cccc(C(F)(F)F)c2)n1N | 2 | 2 | i | 57* | -1 | 13 | -2 | 8 | -8
O=C(CN1CCN(S(=O)(=O)c2ccc(Cl)c(Cl)c2)CC1)N1CCCCC1 | 0 | 6 | i | 17* | 0 | 3 | 0 | 0 | 0
C[C@@H]1CCN(C2CC2)S(=O)(=O)c2c(cccc2N2CCC[C@H]2C)O1 | . | 3 | . | -2 | 0 | 4 | . | . | .
CCOC(=O)C(C#N)=CN1CCNc2ccccc21 | 3 | -2 | i | 1 | 1 | 1 | . | . | .
Fc1ccccc1N1CCN(C2CCCN(Cc3ccccc3C(F)(F)F)C2)CC1 (configuration not stated) | 2 | -3 | i | 16* | 1 | 0 | 0 | 0 | 2
O=C(C1=C(O)C(=O)N(c2nc3ccc(Cl)cc3s2)C1c1ccco1)c1ccco1 (configuration not stated) | 3 | 10 | i | 20* | -1 | 24* | 7 | -36 | 21*
CCOC(=O)c1nonc1NC(C)=O | 2 | 3 | i | -3 | 0 | -5 | . | . | .
Cc1ccc(NC(=O)CNCC2CCCCC2)cc1S(=O)(=O)N(C)C | 3 | 3 | i | 32* | 0 | -1 | 0 | 1 | -15
COC(=O)c1cc(NS(=O)(=O)c2ccc(N3CCOCC3)c(N)c2)cc(C(=O)OC)c1 | 6 | 3 | i | 14* | 0 | 2 | 0 | -2 | -6
CC(=O)N1CCN(c2ccc(NCc3cccc(C)c3)cc2)CC1 | 0 | 0 | i | 14* | -2 | -3 | 3 | -17 | -2
N#Cc1c(N)n(-c2ccccc2N)c2nc3ccccc3nc12 | -1 | -1 | i | 4 | 0 | -3 | . | . | .
Cc1cc(O)c(Oc2cc(C)cc(O)c2O)c(O)c1 | 5 | 0 | i | 35* | 0 | 1 | 6 | -31 | 33*
Cc1ccc2nc3c(cc(C(=O)NCC4CCCO4)c(=N)n3CC3CCCO3)c(=O)n2c1 (configuration not stated) | -3 | . | . | . | . | . | . | . | .
Cc1coc2c1c(C)cc1oc(=O)c(Cc3ccccc3)c(C)c12 | -1 | 1 | i | 15* | 0 | -1 | -4 | 20 | 4
CCOc1cc(CNc2ccc(N3CCOCC3)cc2)cc(Br)c1OCC | -2 | -7 | i | 15* | -1 | -1 | 2 | -8 | -4
CC1CCN(C(=O)Cn2ncc3c([nH]c4ccccc43)c2=O)CC1 | 3 | 1 | i | -1 | -1 | 1 | . | . | .
Nc1ccc(Nc2ccccc2)c(S(=O)(=O)O)c1 | 1 | 2 | . | 19* | 0 | 20 | 10* | -53 | 11
N#Cc1nc(-c2cccs2)oc1NCc1ccccc1 | 0 | 4 | . | 14* | -10 | -2 | 5 | -17 | 17*
CCc1ccc(O)c(-c2cc(C(=O)Nc3cccnc3)[nH]n2)c1 | -1 | 3 | i | 15* | 0 | -1 | -3 | 13 | -1
COc1ccc(-n2c(SCC(=O)Nc3ccc(S(=O)(=O)Nc4nccs4)cc3)nnc2-c2cccs2)cc1 | . | 5 | . | 1 | -1 | 1 | . | . | .
CCOC(=O)C(=O)N(C)c1c(CC)nc2c(OCc3cc(Cl)cc(Cl)c3)cccn12 | -1 | -5 | i | -3 | 0 | -2 | . | . | .
O=c1[nH]c(Nc2ccccc2)cc2cc(Br)ccc12 | -1 | 2 | i | 35* | 1 | 10 | 2 | -6 | 58*
COc1ccc(CCN(C)C(=O)c2cc(-c3ccccc3)nc3ccccc23)cc1OC | 5 | 1 | i | -4 | 0 | 0 | . | . | .
N#CC1=C(N)Oc2c(ccc3cccnc23)C1c1ccccc1 (configuration not stated) | 1 | 3 | i | -8 | -5 | 2 | . | . | .
SMILES | Rin1 Abl inh | MBD2 inh | Neddyl block | LEDGF integ inh | proKLK7 act | UHRF1 MBD2 ctr | IN multimer act | TRFRET interf | IN-LEDGF confirm
COC(=O)[C@]12C[C@H](CC(=O)N3CCN(C(=O)C4CC4)CC3)C(=O)N(Cc3ccc4c(c3)OCO4)C1=C[C@H](COCc1ccccc1)O[C@@H]2C | . | 2 | . | -3 | 1 | 2 | . | . | .
COC(=O)[C@@]12CCCCC3=C1N(CCC3)C(=O)[C@H]2CC(=O)N1CCOCC1 | . | 3 | . | -1 | 0 | -2 | . | . | .
Cc1ccc(/C=N/N=C/c2ccc(C)s2)s1 | -5 | 1 | i | 2 | -1 | 3 | . | . | .
C[C@H]1[C@@H](N(C)C)CC[C@@]23CCCN2C(=O)CCC[C@@H]13 | . | -2 | . | 0 | . | -2 | . | . | .
CC(=O)c1cccc(-c2ccc3c(=O)[nH]c(Nc4ccccc4)cc3c2)c1 | -3 | 1 | i | 21* | 0 | 2 | 4 | -14 | 71*
CCCC(=Nc1ccc(N)cc1)C1=C(O)C(C(=O)OC)C(C)(C)CC1=O (configuration not stated) | 3 | 3 | i | 54* | 1 | 17 | 21* | -75 | 5
COc1cc(F)c(S(=O)(=O)N2CCCN(S(=O)(=O)c3cccc(N)c3)CC2)c(F)c1 | . | 5 | . | 0 | . | 0 | . | . | .
COc1ccc(/C=N/Nc2nc(N)cc(Cl)n2)cc1OC | -1 | -2 | i | 28* | 0 | -3 | 3 | -13 | -5
CC(C)c1ccc(/C=N/NC(=O)c2c(Cl)cnn2C)cc1 | 0 | 2 | i | -3 | 0 | -3 | . | . | .

Screening data: PubChem, several laboratories
